Active and inactive are the calls of the source. How the calls were made is not given here.

A word on the inhibition: it is the relative decrease from the control value, in per cent.

The target in this test is Pantothenate synthetase (Mycobacterium tuberculosis (strain ATCC 25618 / H37Rv)) (UniProt P9WIL5). Briefly: Recombinant Mtb pantothenate synthetase (PanC) inhibitors, coupled enzyme, confirmatory (AID 375).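 Further: 0% = full reaction with vehicle and 100% = no enzyme background.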 The settings on record: coupled enzyme assay; at 10 µM, hits give high values.
Chain of Pantothenate synthetase (Mycobacterium tuberculosis (strain ATCC 25618 / H37Rv)) (P9WIL5 whole entry, looked up): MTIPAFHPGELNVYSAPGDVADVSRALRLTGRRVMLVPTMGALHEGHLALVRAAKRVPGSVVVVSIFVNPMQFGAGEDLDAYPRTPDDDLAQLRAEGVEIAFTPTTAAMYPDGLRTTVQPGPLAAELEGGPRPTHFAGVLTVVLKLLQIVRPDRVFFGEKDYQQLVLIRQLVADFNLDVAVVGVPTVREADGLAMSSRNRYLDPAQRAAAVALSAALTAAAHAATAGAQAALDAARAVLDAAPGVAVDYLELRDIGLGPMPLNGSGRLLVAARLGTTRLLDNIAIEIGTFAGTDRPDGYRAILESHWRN
On to `CCC(=O)Nc1cc(Cl)ccc1N1CCN(C(=O)CC)CC1`, for which the inhibition is 0% (inactive). With `Cc1cc(C)cc(C(=O)N2CCC(C(N)=O)CC2)c1`, the inhibition was 0% (inactive).

`CCN1CCN(C(=O)c2cc3c(=O)n(C)c4ccccc4c3n2C)CC1`: the inhibition was 0% (inactive). As to `COc1ccccc1Nc1nc(N)nc(CSc2nccc(C)n2)n1`, the inhibition is 0% (inactive). On to `CCOc1ccccc1N1CCN(c2nc3ccccc3nc2C(C#N)C(=O)OC)CC1` (stereo not given), for which the inhibition was 5% (inactive). As for `CC(C)Cn1c(=O)c(C2=NS(=O)(=O)c3ccccc3N2)c(O)c2ccccc21`, the inhibition is 2% (inactive).

Turning to `c1cc(CNc2ccc3c(c2)OCO3)ccn1`, the inhibition was 0% (inactive). Turning to `CCn1c(NC(=O)c2cccc(Cn3cc(Cl)cn3)c2)nc2ccccc21`, the inhibition is 0% (inactive).

On to `COc1ccc(CNC(=O)c2cc3c(=O)n4ccccc4nc3n(Cc3ccco3)c2=N)cc1`, for which the inhibition was 0% (inactive). In the case of `Cc1nnc(N2C(=O)C(O)=C(C(=O)c3ccco3)C2c2ccc(F)cc2)s1` (stereo not given), the inhibition was 0% (inactive). `CCOC(=O)CSc1nnc([C@H](C)NC(=O)OC(C)(C)C)o1`: the inhibition is 0% (inactive). As for `Oc1ccc(-c2n[nH]c(=S)n2Cc2ccccc2)cc1`, the inhibition is 0% (inactive). `COc1cc(OC)cc(OCC(O)Cn2cnc(-c3ccccc3)c2)c1` (stereo not given): the inhibition is 0% (inactive).

On to `CCc1c(C)c2c(C)nn(-c3ccccc3)c2[nH]c1=O`, for which the inhibition was 0% (inactive). With `COc1cccc(C(=O)Nc2ccc(C)cc2)c1`, the inhibition is 1% (inactive). With `N#Cc1c(NCc2ccccc2)ccnc1NCc1cccnc1` the figure was 0% (inactive); with `Cc1cc(C(=O)CSc2nnc(-c3ccco3)o2)c(C)n1CC1COc2ccccc2O1` (stereo not given), 0% (inactive); with `Cn1c(COc2ccccc2)nnc1SCC(=O)Nc1ccc(N2CCOCC2)c(Cl)c1`, 6% (inactive). `CCN(Cc1ccccc1)C(c1ccncc1)c1nnnn1C(C)(C)C` (stereo not given): the inhibition is 0% (inactive). With `COc1cccc(Oc2cn[nH]c2-c2ccc(O)cc2O)c1` the figure was 0% (inactive); with `CCOC(=O)C1=C(c2ccccc2)NC(=O)NC1c1ccc(N(C)C)cc1` (stereo not given), 0% (inactive); with `COc1ccccc1CN1C(=S)SC(C)(C)C1NO` (stereo not given), 0% (inactive).

As to `Cc1cc(NC(=O)CSc2nnc(C3CC3)n2C)no1`, the inhibition is 0% (inactive). Next, `CCOC(=O)CC(=O)Nc1c(C)cc(C)cc1C`: 4% (inactive); `COc1ccc(C(=O)CSc2nnc(C3CCCCC3)n2N)c(OC)c1`: 0% (inactive). Turning to `Cc1ccc(-c2nn(C)c(=O)c3ccccc23)cc1S(=O)(=O)N1CCOCC1`, the inhibition was 9% (inactive). `Cc1nc2ccc(CCO)cc2s1`: the inhibition is 0% (inactive). As to `CN(C)CCCC1(c2ccc(F)cc2)OCc2cc(C#N)ccc21` (stereo not given), the inhibition was 0% (inactive). As to `C=CCn1c(=O)[nH]c2cc(C(=O)N3CCN(c4ccc(C(C)=O)cc4)CC3)ccc2c1=O`, the inhibition is 1% (inactive). With `CSC1CCCCC1(O)CSc1nc2c(cc1C#N)CCCC2` (stereo not given) the figure was 4% (inactive); with `NC(=O)C1(N2CCCCC2)CCN(C2CC(=O)N(Cc3cccs3)C2=O)CC1` (stereo not given), 0% (inactive); with `CCCc1cc(=O)n2[nH]c(-c3ccc(Br)cc3)cc2n1`, 0% (inactive). Next, `COCCCNC(=O)CCCn1c(=O)c2ccccc2n(CC(=O)Nc2c(C)cccc2C)c1=O`: 0% (inactive); `O=C(O)c1[nH]c2ccc(Cl)cc2c1CC(=O)N1CCN(C(=O)c2ccco2)CC1`: 2% (inactive). `COc1cccc(-c2nc(-c3ccc(NC(=O)Cc4ccccc4OC)cc3)no2)c1`: the inhibition was 11% (inactive). Consider `COCCN1CN(S(=O)(=O)c2ccccc2)c2nc3ccccc3nc21`, for which the inhibition was 0% (inactive). `COc1ccc(-c2nc(C(N)=O)c3[nH]c(=O)n(-c4cccc(Cl)c4)c3n2)cc1OC`: the inhibition is 1% (inactive). On to `CCOc1cc(C(=O)NCc2ccncc2)cc(OCC)c1OCC`, for which the inhibition is 9% (inactive). Take `NC(=O)C1CCN(C(=S)c2cccs2)CC1`: the inhibition is 0% (inactive).

Turning to `COc1ccc(-n2c(Cc3cccn3C)nnc2SCC(N)=O)cc1`, the inhibition was 0% (inactive).

The values above are taken from PubChem BioAssay.
